ATXN2 expr inh: Primary qHTS for Inhibitors of ATXN expression; HEK-293 ATXN2-luciferase reporter, luminescence, 24 h; AID 1745845, 2022; hit rate 0.72% among 360,000; Potency, µM (doses to about 57 µM), for the others: top-dose activity change, negative = inhibition, usual class: inhibitors; note: % is set by controls: 0 for no effect and ±100 for the full control effect; nearly all actives have a fitted effect of over 55% in size
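qHTS (up to 57 uM final) was run with 24 h compound exposure of reporter cells at 37 °C. Each well was multiplexed: SteadyGlo luminescence measured ATXN2-luciferase expression after a fluorogenic Gly-Phe-AFC viability readout (25 uM final).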
KB-V1 cytotox: qHTS assay for MDR1-selective chemotherapeutics: Primary screen using the drug-selected MDR subline cells KB-V1; KB-V1 MDR cells viability, CellTiter-Glo, 72 h; Potency, µM (top dose mostly 46.1 µM), actives largely listed as cytotoxic; hit rate 3.4% among 400,000; note: % is set by controls: 0 for no effect and ±100 for the full control effect; nearly all actives have a fitted effect of over 60% in size
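Drug-selected KB-V1 cells, grown in DMEM lacking phenol red with 10% FBS, receive compound titrations; after three days at 37 degrees C, surviving cell ATP is quantified by CellTiter-Glo luminescence and responses normalized and curve-fitted.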
ATXN viability: Viability Counterscreen for Primary qHTS for Inhibitors of ATXN expression | S2 cells (HEK-293 line with an ATXN2-luciferase reporter) viability, CellTiter-Fluor protease fluorescence, 24 h | Potency, µM (top dose mostly 56.7 µM), most hits filed as cytotoxic | hit rate 0.49% among 400,000; note: nearly all actives have a fitted effect of over 40% in size
HT1080 IDH1KD tx: qHTS for induction of synthetic lethality in tumor cells producing 2HG: qHTS for the HT-1080-IDH1KD cell line; Potency, µM (doses to about 46.1 µM), inactives show top-dose activity, negative = toxicity, most hits filed as cytotoxic; HT-1080 IDH1 knockdown viability, ATP luminescence, 48 h; hit rate 2% among 360,000;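 note: 0% = DMSO wells and -100% = cell-free medium wells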
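Viability of IDH1-knockdown HT-1080 fibrosarcoma cells was assessed by CellTiter-Glo after 48 h at 37 °C with titrated compound; concentration-effect curves were classified by fit quality and response size.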
HT1080NT lethal: qHTS for induction of synthetic lethality in tumor cells producing 2HG: qHTS for the HT-1080-NT fibrosarcoma cell line | HT-1080-NT fibrosarcoma viability, CellTiter-Glo ATP luminescence, 48 h | Potency, µM (highest dose often 46.1 µM), without a hit: at the highest dose activity, negative = less viability, hits mostly cytotoxic | hit rate 1.6% among 360,000;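 note: NT is the 2HG producing partner of a matched IDH1 knockdown line; 0% = DMSO-treated cells and -100% = media-only wells without cells; nearly all actives have a fitted effect of over 55% in size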
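HT-1080-NT fibrosarcoma cells (2HG-overproducing), 750 cells/well in RPMI with 5% FBS, dosed after 2 h and incubated 48 h at 37C. CellTiter-Glo luminescence normalized to DMSO and no-cell wells; concentration-response curves fitted and classed.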
KB-3-1 tox: qHTS assay for MDR1-selective chemotherapeutics: Primary screen using the parental adenocarcinoma cell KB-3-1. KB-3-1 viability, CellTiter-Glo ATP luminescence, 72 h. Potency, µM (top dose mostly 46.1 µM), hits mostly cytotoxic. hit rate 1.4% among 400,000. AID 1347075, 2019; note: % is set by controls: 0 for no effect and ±100 for the full control effect; nearly all actives have a fitted effect of over 60% in size
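Cytotoxicity in the drug-sensitive parental line KB-3-1 was scored as loss of CellTiter-Glo luminescence following 72 h incubation with compound. Values come from curve fitting of normalized concentration-response data.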
The depositor's hits bear a star; i = inactive; u = inconclusive; x = no result given; ! = not active in a repeat; [ ] = remark or other dose. Only some compounds are listed: those with a hit (about 6.2% of all), similar ones and a draw of the others. Calls come from the whole dose curve; as a rule, active = well fitted curve in the direction sought with a large enough effect; inconclusive = small, poorly fitted or top-dose-only effect, or another doubt; inactive = no such curve, though single readings can be large; an effect the other way counts as inactive or inconclusive. Potency is the fitted concentration of half-maximal effect.

SMILES	ATXN2 expr inh	KB-V1 cytotox	ATXN viability	HT1080 IDH1KD tx	HT1080NT lethal	KB-3-1 tox
COc1ccc(C(CNC(=O)C(CCSC)NC(=O)c2ccccc2Cl)N2CCCCC2)cc1 (stereo not given)	-9.5%	23.1µM*	i	-2.3%	-2.6%	i
C(=C\c1ccnc2ccccc12)/c1ccc(N2CCN(c3ccc(/C=C/c4ccnc5ccccc45)cc3)CC2)cc1	x	i	x	x	x	u
Cc1ccccc1OCCSc1nnc(-c2ccc([N+](=O)[O-])cc2)o1	-1.9%	i	i	x	x	i
COc1ccc(N(CC(=O)Nc2cc(C)ccc2C)S(=O)(=O)c2c(C)noc2C)cc1	-10.1%	u	i	-25.6%	-6.1%	u
CCCCCC(=O)Nc1nc(C)c(-c2csc(Nc3ccc(Cl)cc3)n2)s1	-8.1%	i	u	u	-23.0%	i
Cc1cccc(CNC(=O)c2sc(=O)n(Cc3c(C)cccc3C)c2C)c1	6.5%	20.6µM*	i	u	-13.7%	u
O=S(=O)(NCC(Nc1ccccc1)c1ccccc1)c1ccc(Cl)cc1 (stereo not given)	u	20.6µM*	u	-10.9%	-16.3%	i
O=C(CSC1CN(C(c2ccccc2)c2ccccc2)C1)N/N=C/c1ccccc1	1.5%	i	i	23.1µM*	u	i
CCN(CC)c1ccc(N=Cc2ccccc2[N+](=O)[O-])cc1	u	i	u	u	-25.7%	i
CCN(CC)S(=O)(=O)c1cnccc1N1CCN(c2cccc(Cl)c2)CC1	-25.9%	i	i	-20.1%	-10.0%	10.3µM*
Cc1nnc(N/N=C/c2ccccc2F)n1N	-17.6%	i	i	1.3%	7.9%	i
COc1ccc(/C=C2\SC(=S)N(CCC(=O)N3CCOCC3)C2=O)cc1	97.7%	i	0.199µM*	15.2%	3.5%	i
Cc1ccc(NC(=O)Cn2nc(C)c([N+](=O)[O-])c2C)cc1C	-5.2%	i	u	-12.6%	0.2%	i
COc1ccc(P(=O)(COc2ccc([N+](=O)[O-])cc2)c2ccc(OC)cc2)cc1	7.3%	4.11µM*	i	-3.0%	-2.6%	i
O=C(NC(=S)NNC(=O)c1cccs1)c1ccccc1	-31.1%	i	i	u	u	u
CCc1ccc(Nc2nnc(SCC(=O)N(C)CC(=O)Nc3ccccc3CC)s2)cc1	14.0%	u	u	8.8%	16.3%	i
NC(=O)c1cc([N+](=O)[O-])ccc1NCc1ccc(N)cc1	3.55µM*	i	i	3.4%	0.1%	i
COc1ccc(-c2nc(SCC(=O)Nc3ccc4c(c3)OCO4)c(-c3ccccc3)[nH]2)cc1	0.6%	i	i	x	x	i
CCc1cccc(C)c1NC(=O)CN1CCN(Cc2ccccc2Cl)S1(=O)=O	x	u	x	x	x	i
Cc1cc(NS(=O)(=O)c2ccccc2)cc(Cl)c1O	5.1%	16.4µM*	i	-7.6%	-10.4%	i
CCn1c(-c2ccc(C)cc2)n[nH]c1=S	-8.0%	18.4µM*	i	-1.0%	-1.9%	u
CCCOc1ccc(-c2nc(N3CCCCC3)c3ccccc3n2)cc1	6.6%	i	i	x	x	i
COc1cc(CNC(C)(C)CO)cc(Br)c1OCc1ccc(Cl)cc1	-10.1%	23.1µM*	i	u	u	u
O=C(CCSCc1ccccc1Cl)N1CCN(c2cccc(Cl)c2)CC1	-23.3%	20.6µM*!	u	-2.0%	-16.9%	i
CCc1ccc(NC(=O)Cn2c(=O)n(-c3cc(OC)c(OC)c(OC)c3)c(=O)c3ccccc32)cc1	14.0%	i	i	x	x	i
SMILES	ATXN2 expr inh	KB-V1 cytotox	ATXN viability	HT1080 IDH1KD tx	HT1080NT lethal	KB-3-1 tox
O=C(CCCc1nc2ccccc2s1)N1CCN(S(=O)(=O)c2cccs2)CC1	-1.2%	23.1µM*	i	-2.8%	-0.1%	i
Oc1ccccc1-c1nc(N2CCCC2)c2ccccc2n1	7.9%	i	i	12.7%	11.6%	i
COc1cccc(C2=NOC(C(=O)NCc3cccs3)C2)c1 (stereo not given)	12.3%	u	i	20.6µM*	u	u
CC(C)(C)OC(=O)C(Cc1ccc(OC(C)(C)C)cc1)NC(=O)CNC(=O)OCc1ccccc1 (stereo not given)	-18.5%	2.91µM*	i	-13.7%	0.0%	u
CCOC(=O)C1C(=O)NC(SCC(N)=O)=C(C#N)C1c1ccccc1OCC (stereo not given)	5.8%	i	i	2.0%	4.0%	i
Cc1ccc(SCCNC(=O)c2ccc(C)c([N+](=O)[O-])c2)cc1	10.0%	23.1µM*	i	-3.6%	8.1%	i
O=C(CSc1nc2c([nH]c3ccccc32)c(=O)n1-c1ccc(F)cc1)N1CCCc2ccccc21	2.7%	u	i	x	x	i
Cc1cccc(CNC(=O)c2c3n(c(C)cc2=O)-c2ccccc2SC(c2ccsc2)C3)n1 (stereo not given)	x	x	i	x	x	x
CC(=O)NC1CCCC1C#N (stereo not given)	x	i	x	x	x	u
Cc1oc2c(c1C(=O)c1ccccc1)C(=O)C(=O)c1ccccc1-2	3.55µM*	i	x	18.4µM*	18.4µM*	u
COc1ccc(-n2c(-c3ccc(Br)cc3)c[n+]3c2CCc2ccccc2-3)cc1	u	i	i	16.4µM*	u	2.59µM*
COc1ccccc1NC(=O)CSc1nnc2c(n1)[nH]c1ccccc12	3.4%	11.6µM*	u	x	x	i
CCCCNC(=O)C[C@@H]1C[C@@]2(C(=O)OCC)CCCC=C2N(Cc2ccc(Cl)cc2Cl)C1=O	u	9.2µM*	u	-28.8%	u	u
Cc1cccc(-c2nn(-c3ccccc3)cc2C(=O)N2CCN(C3CCS(=O)(=O)C3)CC2)c1 (stereo not given)	10.3%	16.4µM*	i	0.6%	-3.2%	i
Cc1cccc(-c2ccc(NC(=O)C3CCN(CC4CC4)CC3)cc2)c1	-38.5%	i	i	u	20.6µM*	i
Cc1ccc(NC(=O)Cn2c(C)cc(C)c(C#N)c2=O)cc1F	x	i	x	x	x	i
Cc1ccc(C)c(N(C(=O)Cn2nnc(-c3cccs3)n2)C(C(=O)NC2CCCC2)c2ccncc2)c1 (stereo not given)	1.0%	i	i	17.7%	4.5%	i
COCc1ccc(CN2CCC(C(=O)Nc3cccc(-c4cscn4)c3)CC2)o1	4.1%	i	i	-0.5%	3.2%	i
O=C1C(=O)c2c(C(=O)c3ccccc3)coc2-c2ccccc21	u	20.6µM*	x	u	-0.4%	u
CCc1ccc(OCCNC(=O)c2ccccc2SCc2ccc(F)cc2)cc1	-15.0%	18.4µM*	i	-1.2%	-6.5%	i
